Results reported in PubChem BioAssay (NCI).
Compounds without any hit were thinned out: in the full panel of roughly 83,000, 20% have a hit.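 Cell lines were cultured in 96-well plates, exposed to a single compound concentration, and assessed for percent growth 48 hours later.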 A number with no mark means an inactive call. Activity calls are given as the source filed them. How the source made its calls: active means growth percent below 10; inactive means the rest.

Legend:
Experiment in all cases: NCI-60 one-dose screen, 48 h (100 = growth as untreated, 0 = no growth, -100 = all killed)
Conditions in all cases: 10 µM unless noted
T-47D breast = test system: T-47D breast
BT-549 breast = test system: BT-549 breast
MDA-MB-435 melanoma = test system: MDA-MB-435 melanoma
SW-620 colon = test system: SW-620 colon
MCF7 breast = test system: MCF7 breast
HCT-116 colon = test system: HCT-116 colon
HCC-2998 colon = test system: HCC-2998 colon
KM12 colon = test system: KM12 colon

Row | Compound | growth (T-47D breast) | growth (BT-549 breast) | growth (MDA-MB-435 melanoma) | growth (SW-620 colon) | growth (MCF7 breast) | growth (HCT-116 colon) | growth (HCC-2998 colon) | growth (KM12 colon)
1 | CCn1c(C)nc([N+](=O)[O-])c1Sc1nc(N)nc2nc[nH]c12 | 44.8% | 47.9% | 25.3% | 39.4% | 14.5% | 16% | 30.6% | 21.2%
2 | COc1ccc(-c2coc3c(CO)c(O)ccc3c2=O)cc1 | 61.8% | 14.2% | 60.2% | 83.5% | 40.8% | 19.3% | 29.6% | 60.4%
3 | CC(=O)c1ccc2c(c1)C1C=CCC1[C@H](c1cc3c(cc1Br)OCO3)N2 (some centres not stated) | 36.2% | 44.6% | -27.2% (active) | 21.2% | 14.1% | 14.9% | 7.12% (active) | 17%
4 | O=C(COc1ccc(Cl)cc1)N1CCN(Cc2ccc3c(c2)OCO3)CC1 | 78.2% | 98.3% | 101% | 97% | 103% | 102% | 99.9% | 102%
5 | CC1(C)N=C(N)N=C(N)N1c1ccc(OCC(=O)Nc2ccccc2)c(Cl)c1 | 70% | 40.6% | 25.2% | 33% | 28.4% | 19.2% | 29.5% | 18.1%
6 | Clc1ccc(CN2COc3c(ccc4cccnc34)C2)cc1Cl | 5.72% (active) | 8.99% (active) | 12.8% | 18% | 12.6% | -39.1% (active) | -25.4% (active) | 7.75% (active)
7 | COc1ccc2c(c1)/C(=C/c1c(-c3cc(OC)c(OC)c(OC)c3Br)nc3sccn13)C(=O)N2 | 90.1% | 86.2% | 93.2% | 94.4% | 85% | 87.7% | 134% | 94.6%
8 | CC(Cl)(CCl)CS(=O)(=O)c1ccc(Cl)cc1 (configuration not stated) | 113% | 105% | 108% | 103% | 99.8% | 103% | 104% | 108%
9 | O=C(Nc1cccc(-n2ccc3c(NC(=O)c4ccccc4)nccc32)c1)c1cc(N2CCOCC2)cc(C(F)(F)F)c1 | 66.3% | -13.1% (active) | -13.3% (active) | 14.2% | 21.3% | 1.44% (active) | 28.8% | -3.61% (active)
10 | Nc1nccc(=S)[nH]1 | 99.6% | 114% | 110% | 103% | 93.4% | 109% | 114% | 106%
11 | COc1cc(C(=O)NNC(=O)c2ccccc2O)cc(OC)c1OC | 82.5% | 120% | 96.9% | 103% | 92.2% | 101% | 97.1% | 103%
12 | CCc1c(C)c2cc3c(c(C)c2oc1=O)OCC(=O)N3 | 58.6% | 74.7% | 74.5% | 90.3% | 82.1% | 52.7% | 90% | 84.3%
13 | O=C(Nc1ccc(-n2ccc3c(NC(=O)c4ccccc4)ncnc32)cc1)Nc1ccc(Cl)c(Cl)c1 | 33.5% | 33.3% | 5.82% (active) | -2.62% (active) | 0.297% (active) | -82.8% (active) | 32.7% | -8.64% (active)
14 | COc1ccc(CCNC=O)cc1OC | 99.7% | 96.1% | 103% | 93.4% | 94.1% | 100% | 104% | 102%
15 | COc1cc(/C=C2/Oc3cc4occc4c(OC)c3C2=O)ccc1OCC(=O)Nc1ccncc1 | 108% | 93.9% | 112% | 103% | 94.3% | 95.3% | 110% | 97.1%
16 | CC(=O)c1cc2c(c(O)c1C)C(=O)C(=O)c1c(O)cccc1-2 | -28.5% (active) | -94.4% (active) | -84.3% (active) | -69% (active) | -55.6% (active) | -85.9% (active) | -84.2% (active) | -50.5% (active)
17 | CC(C)C(=O)Nc1nc2c(s1)CCCc1ccn(S(=O)(=O)c3ccccc3)c1-2 | 91.9% | 89.8% | 106% | 105% | 86.3% | 78.9% | 106% | 97.1%
18 | Nc1nc(Cl)cc(NCCCCNc2cc(Cl)nc(N)n2)n1 | 108% | 99.9% | 124% | 112% | 109% | 102% | 103% | 113%
19 | CCCC(=O)Oc1ccc(/C(=C(\C)c2ccc(Cl)cc2)c2ccc(OCCN(CC)CC)cc2)cc1 | -33.1% (active) | 22.7% | -85.9% (active) | -80.2% (active) | -78.4% (active) | -86.7% (active) | -65.4% (active) | -44.4% (active)
20 | COc1ccc(-c2cc3ccc(N(C)C)cc3nc2N)c(F)c1 | 24.3% | 18.8% | 13.9% | 42.5% | 14.7% | 19.3% | 51.8% | 35%
21 | C=CC(=O)NC(=O)Nc1ccccc1Cl | 65.8% | 75.3% | 82.4% | 53.6% | 27.1% | 55.5% | 110% | 96.4%
22 | COc1ccc2c(c1)OC(N(C(C)=O)C(C)=O)=C(C#N)C2c1ccc(F)cc1 (configuration not stated) | 42% | 38.1% | -29.2% (active) | 20.9% | 17.8% | 25.5% | 59.2% | 25.6%
23 | COc1ccccc1S(=O)(=O)Nc1ccc2c3c(cc(-c4ccoc4)nc13)C(=O)N2C | 70.1% | 78.7% | 32.8% | 71.3% | 35.5% | 63% | 74.7% | 58.1%
24 | O=C(NNC(=O)c1ccc([N+](=O)[O-])cc1)c1ccc([N+](=O)[O-])cc1 | 92% | 89.8% | 101% | 106% | 90.4% | 84.6% | 104% | 105%
25 | C=C1C(=O)O[C@H]2[C@H]1CC/C(COC(=O)OC/C1=C/CC[C@@]3(C)O[C@H]3[C@H]3OC(=O)[C@@H](CN(C)C)[C@@H]3CC1)=C\CC[C@@]1(C)O[C@@H]21 | -15.2% (active) | -1.01% (active) | 2.87% (active) | -56.5% (active) | -29.7% (active) | -72.7% (active) | 79.8% | 37.9%
26 | C#C[C@@]1(O)[C@@H](CO)O[C@@H](n2cc(C(F)(F)F)c3c(N)ncnc32)[C@@H]1O | -19.3% (active) | -12.1% (active) | 14.7% | 4.55% (active) | 1.74% (active) | 4.15% (active) | 3.76% (active) | 6.52% (active)
27 | O=C(Nc1cccc([N+](=O)[O-])c1)c1ccc2ccccc2c1O | 35.8% | 80% | 49.7% | 74% | 77% | 59.4% | 67% | 79.1%
28 | COC(=O)/C=C/C(=O)c1cc(C)cc(C)c1O | 100% | 103% | 103% | 110% | 95.5% | 106% | 96.7% | 99.1%
29 | NC(=NCCCOc1ccc(F)cc1)Nc1ccc(Cl)c(Cl)c1 | 29.2% | 91.2% | 79% | 60.4% | 18.1% | 45.6% | -45.7% (active) | 76.5%
